# Screens: PubChem, National Center for Advancing Translational Sciences (NCATS)
# This is one part of a sample in which hits are shown more often than they occur.
# Pf Dd2 inh: qHTS Primary assay for Inhibitors of Plasmodium falciparum Dd2 growth in vitro | P. falciparum Dd2 growth, SYBR Green, 72 h | Potency, µM (doses to about 28.9 µM), for inactives: at the highest dose activity, negative = inhibition, hits mostly inhibitors | hit rate 4.3% among 120,000 | AID 1347417, 2020; active means well fitted inhibition curve with a large enough effect;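 further: plate controls were DMSO vehicle for no effect and reference drug for full effect; nearly all actives have a fitted effect of over 65% in size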
#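 Readout: SYBR Green fluorescence, 485 nm excitation, 535 nm emission, after ~16 h lysis at 37C. Before that, Dd2-infected red cells (2.5% hematocrit) grew 72 h with compound, 29 uM top final concentration.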
# Active calls of the source: *; i = inactive; [ ] = remark or other dose. Potency means the concentration at half of the fitted maximal effect.
SMILES,Pf Dd2 inh
O=C(NCc1nnc2cc(-c3nc(C4CC4)no3)ccn12)c1c(F)cccc1F,i
COc1ccccc1N1CCN(C(=O)CSc2n[nH]c(-c3ccccc3)n2)CC1,-2.3%
Cc1ccc(S(=O)(=O)Nc2ccc(C)n(CC(=O)Nc3cccc(C)c3C)c2=O)cc1,-0.3%
CCC(CC)NC(=O)[C@H]1CCC[C@H]1NC(=O)c1ccc(OC)nc1,-6.1%
COc1ccccc1-c1ccnc(-c2nnc(C)n2CCN2CCOCC2)c1,i
C#CCNC(=O)c1nc(-c2ccsc2)c2cnccn12,-11.1%[44.1 µM]
CSc1ccc(CCNC(=O)c2ccc3c(c2)c(C)c(C)n3Cc2ccc(F)cc2)cc1,8.7%
CCS(=O)(=O)N1CCCC(Cc2ncc(C)n2C(C)C)C1 (stereo not drawn),i
CCOC(=O)C1CCCN(c2c(C(=O)c3ccc(OCC)cc3)cnc3ccccc23)C1 (stereo not drawn),i
CC1Oc2ccc(NC(=O)c3ccccc3Cl)cc2CN(Cc2ccc(F)cc2)C1=O (stereo not drawn),-17.6%
c1ccc(-c2ccc(CNCc3cccs3)o2)cc1,i
Cc1cn2nc(C(=O)N3CCC(NC(=O)c4ccsc4)CC3)cc2c(=O)[nH]1,-25.6%
CNC(=O)C1CCC(Cn2c(=O)c3sccc3n(CC(=O)N3CCC(C)CC3)c2=O)CC1 (stereo not drawn),7.5%
COc1ccc(Cc2nc3nccc(-c4ccc5c(c4)OCCCO5)n3n2)cc1,-6.5%
CC(C)(C)CC(=O)N1CCN2C(=O)c3ccc(Cl)cc3NC(=O)[C@H]2C1,-11.2%[44.1 µM]
Cc1cccc(CC(=O)N2CCCCC2c2nc(C3CC3)n[nH]2)c1 (stereo not drawn),-9.0%
CN1CCN(CC2(N)CCCCC2)CC1,i
CCN(CC)Cc1cnc2c(C(=O)NC3CCCNC3)cnn2c1 (stereo not drawn),-1.4%
COc1ccc(OC)c(NC(=O)c2noc3c2CCCC3)c1,-13.7%
COc1cc2c(cc1OC)C(CNC(=O)c1ccc(Cl)cc1)N(C(=O)Nc1cccc(F)c1)CC2 (stereo not drawn),-3.2%
CC(=O)N1CCC(C(=O)N2CC(c3ccccc3)C(C)(C)C2)CC1 (stereo not drawn),-3.4%
CCC(=O)N1Cc2ccccc2CC2(CCN(CC3CCNCC3)C2)C1 (stereo not drawn),7.7%
C=CCNC(=O)N1CC[C@H]2CC(=O)N(Cc3ccc4c(c3)OCO4)CC[C@H]2C1,2.1%[44.1 µM]
Cc1ncc(CO)c2c1Oc1nc(-c3ccc(Cl)cc3)nc(SCC(=O)N3CCCCC3)c1C2,3.16µM*
COc1ccc(-c2cc3nc(C)c(CCC(=O)N4CCN(c5ccccc5)CC4)c(C)n3n2)c(OC)c1,29.5%
SMILES,Pf Dd2 inh
Cc1cc2c(n1-c1ccc(C(=O)NCc3cccc(Br)c3)cc1)CCC(C)C2 (stereo not drawn),11.2µM*
CCN(Cc1ccccc1)S(=O)(=O)c1cc(Br)cc2c1N(C(=O)C1CC1)CC2,7.94µM*
Cn1cc(-c2ccc3c(n2)CN(CCOc2ccccc2)C(=O)CO3)cn1,-18.8%[44.1 µM]
CCn1cc(-c2ccncc2)cc1C(=O)NCc1ccc(SC)cc1,i
COc1ncccc1-c1nc(N2CCOCC2)cc2c1CN(CC(F)(F)F)C2=O,76.7%[44.1 µM]
Cc1ccc(C(=O)NC[C@H]2O[C@@H](CC(=O)NC(C)C)[C@H](O)[C@@H]2O)cc1,31.6%[44.1 µM]
O=C(c1ccc(C2CCCNC2)cc1)N1CCC(Oc2cccc(F)c2)CC1 (stereo not drawn),12.6µM*
CC(C)CC(=O)NCCc1noc(C2CC2)n1,-11.1%
O=C(CC1CCN(C(=O)NC2CCCCC2)C1)NCc1ccccc1 (stereo not drawn),10.3%
O=C(NCCN1CCOCC1)C1CN(S(=O)(=O)c2ccccc2)CC12CCCCC2 (stereo not drawn),3.98µM*
CC(C)(C)C1CCC2(CC1)NC(=O)N(CC(=O)Nc1ccc3c(c1)OCCO3)C2=O (stereo not drawn),7.94µM*
COc1ccc(N2CCN(CCCNC(=O)c3cc(Nc4ccccc4OC)nc4ccccc34)CC2)cc1,-15.5%
O=C(Cc1ccc(Cl)cc1)NCc1nnc2cc(-c3nc(C4CC4)no3)ccn12,0.447µM*
COc1ccccc1Nc1cc(C(=O)NC2CCCC2)c2ccccc2n1,16.7%
O=C(CNC(=O)c1cnccn1)NC1CCCc2c1[nH]c1c(Cl)cccc21 (stereo not drawn),-6.1%
Cc1ccccc1-c1nc(-c2c(C)noc2C)cc2cc(CO)oc12,-29.9%[44.1 µM]
CNc1cc(C2CC(NS(=O)(=O)c3cc(C)sc3C)C2)nc(N)n1 (stereo not drawn),8.91µM*
O=[S+]1([O-])NC2(CCCN(Cc3cccc4ccccc34)C2)CNc2ccccc21 (stereo not drawn),i
O=C1CCCCC(C(=O)NCCCN2CCc3ccccc3C2)N1 (stereo not drawn),-13.0%
Cc1cc(=O)n(CC(=O)Nc2ccc(Br)cc2)c(N2CCc3ccccc3C2)n1,-3.3%
COCCN1CCCCCC(O)c2cc(C(=O)N3CCN(c4ccccn4)CC3)ccc21 (stereo not drawn),i
O=C(NCc1c[nH]c2ncccc12)c1cccc2[nH]ccc12,-20.7%[44.1 µM]
CN(C)c1ccc(C(=O)NC[C@H]2C[C@@H]3CCN2C[C@@H]3CN2CCCCC2)cc1,27.0%[44.1 µM]
Cc1ccc(Cl)cc1NC(=O)c1oc2ccc(S(=O)(=O)N3CCCCCC3)cc2c1C,5.5%
CCC(=O)N1CCc2cc(Br)cc(S(=O)(=O)CCC(=O)NCCc3ccccc3)c21,-3.5%
SMILES,Pf Dd2 inh
C[S+](=O)([O-])c1ccc(-c2cc(-c3cccnc3)c3cncn3c2)cc1,i
CCc1cnc(C)nc1N1CCC2(CC1)CC(c1ccccc1)C(=O)N2C (stereo not drawn),-4.2%
NC(=O)[C@H]1C[C@@H](O)[C@H](O)[C@H]2[C@@H]1SC(=NCC1CCCCC1)N2Cc1ccc(F)cc1,i
CC(C)NC(=O)N1CCC2(CC1)CN(Cc1ccncc1)Cc1ccccc1O2,1.7%
O=C1Cc2c(-c3ccccc3OCc3ccccc3)n[nH]c2CN1Cc1ccccc1,10µM*
COc1ccc(CC(=O)N2CCC(Nc3nccnc3OC)CC2)cc1,-13.9%[5.79 µM]
CC(C)COC(=O)/C(C#N)=C\c1ccc(-c2ccccc2Cl)o1,1.12µM*
COc1ccc(Cl)cc1-c1ccc2c(c1)C(=O)N1C[C@H](O)C[C@H]1C(=O)N2,-4.6%[44.1 µM]
O=C(NCCn1ccnc1)c1cn(Cc2ccccc2C(F)(F)F)nn1,-1.5%
COc1cc2c(cc1OC)C(COc1ccc3c(C)cc(=O)oc3c1)N(C(=O)c1cccc(OC)c1OC)CC2 (stereo not drawn),8.91µM*
CNC(=O)[C@@H]1CN(Cc2ccccc2OC(F)(F)F)C[C@H]1CO,6.4%
